# KCNQ2 inh: inhibitors of rat KCNQ2 potassium channel; 1.1% of 310,000 active; CHO-K1 KCNQ2, FluxOR thallium flux, 20 min; hits give low values; O88943; B-score at 10 µM; AID 2156;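 active = fluorescence ratio B-score at most minus 3 library SDs, with starting brightness B-score within 2 library SDs, cut at about -5.5 in these data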
# Target sequence (O88943 whole entry, looked up): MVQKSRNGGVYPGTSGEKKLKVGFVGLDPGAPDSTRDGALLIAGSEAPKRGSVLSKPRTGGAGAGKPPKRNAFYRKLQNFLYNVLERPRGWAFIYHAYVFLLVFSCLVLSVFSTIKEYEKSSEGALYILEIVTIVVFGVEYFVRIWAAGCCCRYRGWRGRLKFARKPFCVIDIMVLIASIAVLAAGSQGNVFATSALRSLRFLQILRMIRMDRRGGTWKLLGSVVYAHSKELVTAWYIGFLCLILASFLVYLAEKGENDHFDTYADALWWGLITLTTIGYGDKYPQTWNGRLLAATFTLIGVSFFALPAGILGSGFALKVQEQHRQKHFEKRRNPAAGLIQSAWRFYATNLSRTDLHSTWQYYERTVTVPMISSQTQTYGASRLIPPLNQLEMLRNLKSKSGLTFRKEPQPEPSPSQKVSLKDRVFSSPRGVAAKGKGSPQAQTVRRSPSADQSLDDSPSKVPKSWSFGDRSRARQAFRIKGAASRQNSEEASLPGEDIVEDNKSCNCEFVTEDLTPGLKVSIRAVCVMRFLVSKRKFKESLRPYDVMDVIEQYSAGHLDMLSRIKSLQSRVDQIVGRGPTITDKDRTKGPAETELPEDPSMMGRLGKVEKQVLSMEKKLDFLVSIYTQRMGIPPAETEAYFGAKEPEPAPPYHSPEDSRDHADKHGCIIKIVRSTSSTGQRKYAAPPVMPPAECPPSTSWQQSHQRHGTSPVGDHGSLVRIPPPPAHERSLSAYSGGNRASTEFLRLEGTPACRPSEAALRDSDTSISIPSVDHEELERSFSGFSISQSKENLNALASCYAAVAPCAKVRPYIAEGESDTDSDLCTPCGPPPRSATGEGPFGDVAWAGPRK
# KCNQ2 pot: KCNQ2 (rat) channel potentiation; 0.54% of 310,000 active; CHO-K1 KCNQ2, FluxOR thallium flux fluorescence; hits give high values; B-score at 10 µM;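 active = fluorescence ratio B-score at least 3 SD of library B-scores, with initial fluorescence B-score within 3 of them, cut at about 5.3 in these data; same plate scores as AID 2156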;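 note: B-score of peak minus minimum over baseline fluorescence ratio after K+ and Tl+ stimulus; positive B-score means potentiation of KCNQ2 with more thallium influx and brighter signal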
# * marks the source's active call; other numbers are inactive results; i = inactive; . = not tested or not shown. Compounds with a hit are over-represented: about 1.6% of the library has one in this group of screens.
SMILES,KCNQ2 inh,KCNQ2 pot
CC(C)(c1ccccc1)c1ccc(OCCn2cnc3ccccc3c2=O)cc1,-7.4*,-7.4
CN(C)Cc1c(O)ccc2c(=O)c(-c3ccccc3Cl)c(C(F)(F)F)oc12,i,.
Cc1ccc(NC(=O)CCC(=O)c2cccs2)c(Br)c1,i,0.59
Cc1cc(Oc2ccc(C)c(Cl)c2)nc(SCC(=O)c2ccccc2)n1,i,7*
CC(OC(=O)Cn1[nH]c(=O)c2ccccc2c1=O)C(=O)Nc1ccc(F)cc1Cl (stereo not given),i,.
CC(=O)Nc1ccc(S(=O)(=O)N2CCN(C(=O)c3ncoc3-c3ccccc3)CC2)cc1,i,.
Cc1ccc(NC(=O)c2cc(-c3ccccc3)nn2-c2ccccc2)c(Br)c1,i,.
O=C(CCN1CCc2ccccc2CC1)c1ccc2c(c1)OCCO2,-5.8*,-5.8
CC(C)CN(CC(C)C)C1=N/C(=C\c2ccco2)C(=O)N1c1ccccc1,-7.4*,-7.4
COc1cc(/C=C/C(=O)Nc2cc(S(=O)(=O)N3CCOCC3)ccc2N2CCCC2)cc(OC)c1OC,i,.
N#Cc1c(N2CCN(C(=O)c3ccccc3)CC2)nc(-c2ccccc2)c2c1CCCC2,i,.
COc1cc(CN2CCCN(C)CC2)cc([N+](=O)[O-])c1O,i,0.02
CC1(C)CC(=O)C2=C(C1)OC1=C(C(=O)CC(C)(C)C1)C2c1ccc(O)cc1O,i,.
COc1c(CC=C(C)C)cc(C2CC(=O)c3c(O)cc(O)cc3O2)c(CC=C(C)C)c1O (stereo not given),-5.8*,-5.8
CN(C)C(=O)c1cc(Cl)ccc1Sc1cc(Cl)ccc1Cl,i,.
COc1ccc(/C=C/C(=O)Oc2cc(C)[nH]c(=O)c2[N+](=O)[O-])cc1OC,i,.
CCOC(=O)c1cc2c(c(CSc3nc4ccccc4c(=O)n3Cc3ccco3)c1)OCOC2,-5.6*,-5.6
O=S(=O)(Nc1ncccn1)c1ccc(-n2cnnn2)cc1,i,.
COC(=O)c1c(NC(=O)c2ccccc2N(C)S(=O)(=O)c2ccccc2)sc2c1CCCC2,i,.
O=C(CSc1nnc(NC(=O)C2CCC2)s1)Nc1ccccc1Br,i,0.69
CCOC(=O)c1c(C)nc2c(c1-c1cc(OC)ccc1OC)C(=O)c1ccccc1-2,i,0.12
CCCc1cnc(N2CCN(S(=O)(=O)c3cccs3)CC2)nc1,i,.
CSc1nc2c(c(=O)[nH]1)C(c1cccc(Cl)c1)CC(=O)N2 (stereo not given),i,0.81
CCOC(=O)C1CCN(C(=O)c2ccc3c(=O)n4nc(Nc5cc(C)ccc5C)sc4nc3c2)CC1,-5.8*,-5.8
CC(C)CC(C(=O)N1CCc2ccccc2C1)N1C(=O)c2ccccc2C1=O (stereo not given),-6.5*,-6.5
SMILES,KCNQ2 inh,KCNQ2 pot
Cc1cc(Cl)ccc1OC(C)C(=O)N1CCCN(C(=O)C(C)Oc2ccc(Cl)cc2C)CC1 (stereo not given),-6.2*,-6.2
CCOc1ccccc1NC(=O)Nn1cnnc1,i,0.31
CCOc1ccc(C(C(=O)NC2CCCCC2)N(C(=O)c2csnn2)C2CC2)cc1 (stereo not given),i,.
CC(CCc1ccc(O)cc1)NCCc1ccc(O)c(O)c1 (stereo not given),i,0.9
COc1ccc(C(CNC(=O)c2oc3ccc(Br)cc3c2C)N2CCCCC2)cc1 (stereo not given),-6.2*,-6.2
CCn1c(SCC(=O)Nc2ccc(N3CCOCC3)cc2)nnc1-c1ccncc1,i,.
CC(=O)c1ccc(NC(=O)c2ccc(CSc3ccccc3)o2)cc1,i,1.1
COc1cc(/C=C(/C(=O)c2cccs2)c2nc3ccccc3[nH]2)cc(OC)c1O,-6.1*,-6.1
COc1ccc(C(C(=O)NC2CCCC2)N(C(=O)c2snc(-c3ccc(F)cc3)c2N)c2ccc(OC)cc2)cc1 (stereo not given),-5.7*,-5.7
COc1ccc(Cl)cc1S(=O)(=O)N(C)CC(=O)NCc1ccccn1,i,.
CCc1ccc(N/C(SCc2ccccc2C)=C(/C#N)C(=O)NCc2ccco2)cc1,-6.1*,-6.1
Cc1ccc(N2CCCC2=O)cc1S(=O)(=O)N1CCOCC1,i,1.2
Cc1ccc(C2=NN(CCC(=O)NC3CCCC3)C(=O)CC2)cc1,i,0.26
CCOC(=O)C1CCN(C2=C(NS(=O)(=O)c3ccc(Cl)cc3)C(=O)c3ccccc3C2=O)CC1,i,.
Cc1ccc(/C=C2\SC(N3CCCCC3)=NC2=O)cc1,i,0.15
COC(=O)c1cc(S(=O)(=O)C(C)C)c(S(C)=O)s1 (stereo not given),i,.
COc1ccc2nc(N=NC3=C(O)CC(C)(C)CC3=O)sc2c1,i,0.64
CCOc1ccc(Cl)cc1S(=O)(=O)N1CCC(C(=O)NCc2cccnc2)CC1,i,.
COc1ccccc1-c1ccc(SCc2cccc(C)c2)nn1,-6.2*,-6.2
CCN1CCN(S(=O)(=O)c2cc(OCC(=O)NC3CCCCC3)c(C)cc2Cl)CC1,i,11*
COc1ccccc1CNC(=O)COc1cccc(-n2cnnn2)c1,i,1.1
CC[C@@]12C(=O)N(c3cccc(F)c3)C(=O)N1[C@H](c1ccc(Br)cc1)[C@@H]1C(=O)N(C(C)(C)C)C(=O)[C@@H]12,i,.
N/C(=N\OC(=O)c1cccc2ccccc12)c1ccc(Br)cc1,-5.6*,-5.6
CC(=O)c1cccc(NC(=O)C(OC(=O)c2ccccc2NS(=O)(=O)c2cccs2)c2ccccc2)c1 (stereo not given),i,.
CC(C)Nc1ccc(Nc2ccnc3cc4ccccc4cc23)cc1,i,.
SMILES,KCNQ2 inh,KCNQ2 pot
CCCCn1nc(C(=O)N2CCN(S(=O)(=O)c3ccccc3)CC2)c2ccccc2c1=O,i,0.38
COc1ccccc1CC(NC(C)=O)C(=O)NC1CCN(S(=O)(=O)c2ccccc2)CC1 (stereo not given),i,.
N#Cc1ccccc1CSCCNC(=O)Cc1c(F)cccc1Cl,i,.
CCN(c1ccccc1)S(=O)(=O)c1ccc(C(C(=O)OC)C(=O)OC)c([N+](=O)[O-])c1,i,.
CNC(=S)Nc1cccc(-c2cnc3ccccc3n2)c1,i,1.5
COc1ccc(/C=C2\SC(=O)NC2=S)cc1OC,i,5.9*
CC1CCN(C(=O)N2c3ccccc3Sc3ccccc32)CC1,i,.
CN(CC(=O)NC(c1ccccc1)c1ccccc1)Cc1nc2ccccc2c(=O)[nH]1,-6.6*,-6.6
S=C(Nc1ccc(Cl)cc1Cl)NC1CCN(Cc2ccccc2)CC1,i,0.91
O=C(C/C=N/OCc1c(Cl)cccc1Cl)c1ccc(Cl)cc1,-7.4*,-7.4
CCn1cc(C2=NC(C)CO2)c2ccccc21 (stereo not given),i,0.41
COC(=O)CCC(=O)N1CCCC(CO)(Cc2ccccc2C)C1 (stereo not given),i,0.29
CC1CC(C)CN(C(=O)c2ccc(S(=O)(=O)N3CCCC3)cc2)C1 (stereo not given),i,0.4
CC1=NN(c2ccccc2)C(=O)/C1=C/c1ccc(-c2ccc(C)c(C(=O)O)c2)o1,i,6.8*
O=C(NC1CCCCC1)c1ccc2snnc2c1,i,0.93
CC1CCN(c2nc(CN3CCCCC3)nc3scc(-c4ccccc4)c23)CC1,i,.
COc1ccccc1N1CCN(Cc2ccc(OC)c(OC)c2OC)CC1,i,.
Cc1cc(C)n(-c2nc3ccccc3c(=O)n2OCC(=O)N(C)C)n1,i,0.04

# High-throughput results as filed in PubChem.
